# In PubChem BioAssay (NCATS):
# Inconclusive results are not listed. Activity calls are given as the source filed them. The call rests on the fitted dose curve; in most records, active means well fitted curve in the direction sought with a large enough effect; inconclusive means small, poorly fitted or top-dose-only effect, or another doubt; inactive means no such curve, though single readings can be large; an effect the other way counts as inactive or inconclusive.
# What was measured:
# [1] = biological target: Luciferin 4-monooxygenase (Photinus pyralis) (UniProt P08659); experiment: Biochemical firefly luciferase enzyme assay for NPC (AID 624030);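 further: purified P. pyralis luciferase at 10 nM with luciferin and ATP substrate; nearly all actives have a fitted effect of over 70% in size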
# Method in brief: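 Purified P. pyralis luciferase at 10 nM in 50 mM Tris Acetate (final), luminescence read within 5 minutes of enzyme addition to compounds. Activity normalised to PTC124 versus DMSO; concentration-response curves classed by r2, magnitude and activity.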
# [2] = S16 Schwann cell viability assay (CellTiter-Glo assay) (AID 624031); further: potency means the concentration at half of the fitted maximal effect; nearly all actives have a fitted effect of over 70% in size
# Method in brief: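 Rat S16 Schwann cells without reporter constructs received compound or DMSO for 24 h at 37 °C under 5% CO2. Cellular ATP was then quantified by CellTiter-Glo luminescence, with vehicle wells defined as 0% activity and cell-free wells as reference.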
# [3] = S16 Schwann cell PMP22 intronic element firefly luciferase assay (AID 624032); further: potency means the concentration at half of the fitted maximal effect; nearly all actives have a fitted effect of over 30% in size
# Method in brief: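 Rat S16 Schwann cells stably carrying firefly luciferase driven by a PMP22 intronic element, in 10% FBS, treated 24 h at 37 C. ONE-Glo luminescence normalized to PTC124 control and DMSO (0%); curves classed by r2, magnitude and activity.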
# [4] = test system: 7G8; experiment: qHTS profiling for inhibitors of Plasmodium falciparum proliferation (AID 504749); further: potency means the concentration at half of the fitted maximal effect; nearly all actives have a fitted effect of over 60% in size; settings: P. falciparum in erythrocytes, SYBR Green DNA, 72 h; series mostly up to 12.8 µM
# Method in brief: (§1)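 Readout was DNA-dye fluorescence from lysed cultures, ex 485/em 535 nm. Parasitized red cells had grown 72 h with compound; data scaled between 0.29 uM artemisinin and DMSO wells and corrected using vehicle-only plates.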
# [5] = test system: AA1029; experiment: as above; settings: P. falciparum in erythrocytes, SYBR Green DNA, 72 h; series mostly up to 12.8 µM
# Method in brief: as §1
# [6] = test system: CP211; experiment: as above; settings: P. falciparum in erythrocytes, SYBR Green DNA, 72 h; series mostly up to 12.8 µM
# Method in brief: as §1
# [7] = test system: CP217; experiment: as above; settings: P. falciparum in erythrocytes, SYBR Green DNA, 72 h; series mostly up to 12.8 µM
# Method in brief: as §1
# [8] = test system: CP260; experiment: as above; settings: P. falciparum in erythrocytes, SYBR Green DNA, 72 h; series mostly up to 12.8 µM
# Method in brief: as §1
# [9] = test system: CP268; experiment: as above; settings: P. falciparum in erythrocytes, SYBR Green DNA, 72 h; series mostly up to 12.8 µM
# Method in brief: as §1
# [10] = test system: CP297; experiment: as above; settings: P. falciparum in erythrocytes, SYBR Green DNA, 72 h; series mostly up to 12.8 µM
# Method in brief: as §1
# [11] = test system: CP315; experiment: as above; settings: P. falciparum in erythrocytes, SYBR Green DNA, 72 h; series mostly up to 12.8 µM
# Method in brief: as §1
# [12] = test system: DIV14; experiment: as above; settings: P. falciparum in erythrocytes, SYBR Green DNA, 72 h; series mostly up to 12.8 µM
# Method in brief: as §1
# [13] = test system: DIV17; experiment: as above; settings: P. falciparum in erythrocytes, SYBR Green DNA, 72 h; series mostly up to 12.8 µM
# Method in brief: as §1
# [14] = test system: FAB9; experiment: as above; settings: P. falciparum in erythrocytes, SYBR Green DNA, 72 h; series mostly up to 12.8 µM
# Method in brief: as §1
# [15] = test system: ICS; experiment: as above; settings: P. falciparum in erythrocytes, SYBR Green DNA, 72 h; series mostly up to 12.8 µM
# Method in brief: as §1
# [16] = test system: JCK; experiment: as above; settings: P. falciparum in erythrocytes, SYBR Green DNA, 72 h; series mostly up to 12.8 µM
# Method in brief: as §1
# [17] = test system: N140; experiment: as above; settings: P. falciparum in erythrocytes, SYBR Green DNA, 72 h; series mostly up to 12.8 µM
# Method in brief: as §1
# [18] = test system: PC15; experiment: as above; settings: P. falciparum in erythrocytes, SYBR Green DNA, 72 h; series mostly up to 12.8 µM
# Method in brief: as §1
# [19] = test system: TAB165; experiment: as above; settings: P. falciparum in erythrocytes, SYBR Green DNA, 72 h; series mostly up to 12.8 µM
# Method in brief: as §1
# [20] = test system: W2; experiment: as above; settings: P. falciparum in erythrocytes, SYBR Green DNA, 72 h; series mostly up to 12.8 µM
# Method in brief: as §1
# Sequence of Luciferin 4-monooxygenase (Photinus pyralis) (P08659 whole entry, looked up): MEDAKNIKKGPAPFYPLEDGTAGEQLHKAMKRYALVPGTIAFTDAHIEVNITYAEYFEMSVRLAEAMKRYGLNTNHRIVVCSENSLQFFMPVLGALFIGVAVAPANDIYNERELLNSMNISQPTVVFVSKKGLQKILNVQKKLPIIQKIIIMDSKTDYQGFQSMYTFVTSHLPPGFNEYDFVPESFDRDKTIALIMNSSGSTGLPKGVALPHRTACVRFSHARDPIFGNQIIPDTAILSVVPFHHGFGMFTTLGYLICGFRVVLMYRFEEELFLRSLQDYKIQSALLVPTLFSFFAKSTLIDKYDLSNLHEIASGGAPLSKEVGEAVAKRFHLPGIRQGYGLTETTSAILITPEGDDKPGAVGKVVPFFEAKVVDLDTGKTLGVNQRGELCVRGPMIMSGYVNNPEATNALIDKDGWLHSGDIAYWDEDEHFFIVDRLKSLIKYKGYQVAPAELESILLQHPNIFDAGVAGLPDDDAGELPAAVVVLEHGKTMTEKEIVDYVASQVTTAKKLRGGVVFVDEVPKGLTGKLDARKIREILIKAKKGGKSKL
structure (smiles),measurement,setting,value
Cc1cc(/C=C\c2ccc3cc(N(C)C)ccc3[n+]2C)c(C)n1-c1ccccc1,outcome,[1],inactive
same,Potency,[2],15500 nM (active)
same,Potency,[3],30.9 nM (active)
same,Potency,[4],398 nM (active)
same,Potency,[5],1580 nM (active)
same,Potency,[6],1810 nM (active)
same,Potency,[7],3160 nM (active)
same,Potency,[8],355 nM (active)
same,Potency,[9],4050 nM (active)
same,Potency,[10],2280 nM (active)
same,Potency,[11],2030 nM (active)
same,Potency,[12],2870 nM (active)
same,Potency,[13],3610 nM (active)
same,Potency,[14],2000 nM (active)
same,Potency,[15],562 nM (active)
same,Potency,[16],3160 nM (active)
same,Potency,[17],3980 nM (active)
same,Potency,[18],3550 nM (active)
same,Potency,[19],794 nM (active)
same,Potency,[20],128 nM (active)
